The whole screen tested about 300,000 compounds, of which about 480 (0.16%) were called active.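 Rule for the calls: active = inhibition over 29.93%, a cutoff 3 SD above the screen mean, later confirmed by dose response; inconclusive = inhibition over 29.93% but no dose response follow-up; inactive = inhibition at most 29.93% or unconfirmed.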 A selection follows. Entries with a potency or affinity are not part of this list.
Assay: PhoP-dependent GFP reporter repression – Salmonella Typhimurium, primary screen (AID 1863);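 note: 0% = low Mg2+ inducing control and 100% = high Mg2+ repressing control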
Conditions: S. Typhimurium PhoP-regulated promoter GFP reporter, 4 h; at 50 µM; hits give high values

inhibition, inactive:
O=C(c1ccccc1)c1ccccn1 3.01%, Cc1ccccc1-c1nnc(SCCOc2ccc3c(C)cc(=O)oc3c2)o1 0.64%, Cc1ccc(S(=O)(=O)CC(=O)c2ccc([N+](=O)[O-])cc2)cc1 -7.13%, CCn1cc(C(=O)NN)c(=O)c2cc(F)c(N3CCOCC3)cc21 -6.58%, CCn1cc(C(=O)NCc2ccccn2)c(=O)c2cc(F)c(N3CCN(C)CC3)cc21 17.4%, CCCCCOC(=O)NCC(O)c1ccccc1 (stereo unspecified) 10.7%, N#CC1=C(N)N(c2ccccc2)C(c2cccc([N+](=O)[O-])c2)C1(C#N)C#N (stereo unspecified) -7.85%, O=C(Cc1ccccc1)c1c[nH]c(C(=O)NCCCN2CCOCC2)c1 -3.4%, O=C(Nc1ccccc1N1CCOCC1)C1CCN(S(=O)(=O)c2ccc(F)cc2)CC1 -4.59%, O=C(Nc1ccc(CN2CCOCC2)cc1)c1cccc(-c2cc3ccccc3oc2=O)c1 -5.22%, Cc1cc([N+](=O)[O-])ccc1-c1ccc(C2Nc3ccccc3C(=O)N2O)o1 (stereo unspecified) -3.84%, O=C1c2ccccc2NC(c2ccc(-c3cccc([N+](=O)[O-])c3)o2)N1O (stereo unspecified) 43%, O=C1c2ccccc2NC(c2ccco2)N1O (stereo unspecified) 7.8%, O=C1c2ccccc2NC(c2ccc(Cl)cc2Cl)N1O (stereo unspecified) 0.793%, O=C(N/N=C/c1ccccc1[N+](=O)[O-])c1ccc2c(c1)OCCO2 -4.47%, CCOC(=O)c1sc(=S)n(-c2ccc(C)cc2)c1SC -0.48%, Nc1nc(N2CCOCC2)nc2ccccc12 19.6%, Nc1nc(N2CCCCC2)nc2ccccc12 0.383%, O=C(N/N=C\c1cccc(Cl)c1)c1ccc(Cn2cc(Br)c([N+](=O)[O-])n2)o1 -28.5%, Nc1cc(C(=O)O)c(Oc2ccc(Cl)cc2Cl)cc1C(=O)O 9.23%, O=C(O)/C=C/c1ccccc1Oc1ccc(Cl)cc1Cl 1.78%, COc1ccc(N2CCN(C(=O)COc3cccc4ccccc34)CC2)cc1 4.64%, Cc1ccc(NCC(=O)N/N=C/c2ccc(C(=O)O)cc2)cc1 7.26%, CC(=O)N1CCOc2ccc(S(=O)(=O)N3CCC(C(=O)Nc4ccc(C)cc4)CC3)cc21 0.99%, O=C(Cn1nc(CNc2ccc(Cl)cc2)[n+]2c1CCCCC2)c1ccc(Cl)cc1 7.8%, O=C(Cn1nc(CNc2ccc(Br)cc2)[n+]2c1CCCCC2)c1ccc([N+](=O)[O-])cc1 5.85%, O=C(Cn1nc(CNc2ccc(Cl)cc2)[n+]2c1CCCCC2)c1ccccc1 8.62%, COc1ccc(NCc2nn(CC(=O)c3ccc(Br)cc3)c3[n+]2CCCCC3)cc1 -2.79%, O=C1Nc2ccccc2OCc2c1cccc2[N+](=O)[O-] -2.35%, O=C(O)C1CCC1C(=O)Nc1nc(-c2ccc(Cl)s2)cs1 (stereo unspecified) -4.65%, CCC(=O)c1ccccc1OCCCCn1cncn1 4.32%, CN1CCN(C(=O)CSc2nnc(COc3ccc(Cl)cc3)o2)CC1 5.2%, CC(=O)Nc1cccc(NC(=O)CCNC(=O)c2ccccc2)c1 5.9%, Cc1nnc(SCc2ccc(CC(=O)O)cc2)o1 -9.32%, COc1ccc(C(=O)NCC(c2cccs2)N2CCc3ccccc32)cc1OC (stereo unspecified) -7.86%, COC(=O)C1=C(C)NC2=C(C(=O)CC(C)(C)C2)C1c1cnn(C)c1C (stereo unspecified) -3.34%, C/C(=N\Nc1nc2ccccc2[nH]1)c1ccc(C)o1 9.28%, C/C(=N\Nc1nc2ccccc2[nH]1)c1ccc(Cl)s1 31.6%, CN(C)S(=O)(=O)c1ccc(C(=O)NCc2ccccc2)cc1 5.29%, CC(C)CNC(=O)COC(=O)c1cccc(S(=O)(=O)NCC(F)(F)F)c1 0.22%, Cn1c(=O)c(C(=O)NNC(=O)c2ccccc2Cl)c(O)c2ccccc21 3.12%

Reference: PubChem BioAssay AID1863 (Southern Research Specialized Biocontainment Screening …, 2009)
